Inconclusive results are not listed. Calls of active or inactive are those of the source. The call rests on the fitted dose curve; in most records, active means well fitted activation curve with a large enough effect in the signal ratio in the repeat runs, with a control signal flat (not every such curve was filed as active); inconclusive means weak or mixed curves, or effect the other way; inactive means no such curve, though single readings can be large or run the other way; the % refers to the signal ratio.
Molecular target: Androgen receptor (Homo sapiens) (UniProt P10275)
Sequence (P10275 whole entry, looked up): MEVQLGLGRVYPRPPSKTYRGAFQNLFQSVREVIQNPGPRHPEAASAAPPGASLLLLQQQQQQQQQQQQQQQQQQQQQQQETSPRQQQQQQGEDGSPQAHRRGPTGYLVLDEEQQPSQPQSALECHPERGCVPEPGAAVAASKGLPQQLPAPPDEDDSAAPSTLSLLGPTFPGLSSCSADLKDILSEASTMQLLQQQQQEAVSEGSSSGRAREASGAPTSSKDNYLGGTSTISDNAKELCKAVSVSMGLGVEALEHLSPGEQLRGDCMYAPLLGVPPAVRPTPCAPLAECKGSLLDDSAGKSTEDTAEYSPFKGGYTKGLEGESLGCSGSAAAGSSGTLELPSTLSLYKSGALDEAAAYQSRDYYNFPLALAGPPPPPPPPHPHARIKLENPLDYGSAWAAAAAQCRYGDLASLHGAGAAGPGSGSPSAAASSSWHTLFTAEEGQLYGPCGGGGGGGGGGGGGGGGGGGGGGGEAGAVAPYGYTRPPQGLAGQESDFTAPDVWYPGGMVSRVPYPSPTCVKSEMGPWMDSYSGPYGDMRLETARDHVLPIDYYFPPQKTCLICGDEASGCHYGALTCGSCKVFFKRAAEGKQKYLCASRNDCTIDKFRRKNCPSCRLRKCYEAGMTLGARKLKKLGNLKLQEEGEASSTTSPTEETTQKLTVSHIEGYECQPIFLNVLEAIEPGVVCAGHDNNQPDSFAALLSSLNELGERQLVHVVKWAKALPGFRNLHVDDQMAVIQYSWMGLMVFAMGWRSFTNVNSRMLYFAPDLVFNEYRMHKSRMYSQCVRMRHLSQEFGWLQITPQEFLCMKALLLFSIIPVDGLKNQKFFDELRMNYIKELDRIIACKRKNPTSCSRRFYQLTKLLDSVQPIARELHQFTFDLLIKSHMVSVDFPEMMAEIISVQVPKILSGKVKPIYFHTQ
Test: qHTS assay to identify small molecule agonists of the androgen receptor (AR) signaling pathway (AID 743036)
Settings: HEK293 AR-UAS-bla GripTite, beta-lactamase FRET ratio, 16 h; series mostly up to 62.4 µM
Text: U.S. Tox21 Program National Center for Advancing Translational Sciences [NCATS] NIH Chemical Genomics Center [NCGC] U.S. Environmental Protection Agency [EPA] National Institutes of Environmental Health Sciences [NIEHS] National Toxicology Program [NTP] U.S. Food and Drug Administration [FDA] Tox21 Assay Overview: Androgen receptor (AR), a nuclear hormone receptor, plays a critical role in AR-dependent prostate cancer and other androgen related diseases. Endocrine disrupting chemicals (EDCs) and their interactions with steroid hormone receptors like AR may cause disruption of normal endocrine function as well as interfere with metabolic homeostasis, reproduction, developmental and behavioral functions. To identify the compounds that activate AR signaling, GeneBLAzer AR-UAS-bla-GripTite cell line (Invitrogen, Carlsbad, CA, USA) containing a beta-lactamase reporter gene under the control of an Upstream Activator Sequence (UAS) stably integrated into HEK293 cells was used to screen the Tox21 10K compound library.
Tox21 Assay Protocol Summary: AR-bla cells were dispensed at 2,000 cells/6 uL/well of assay medium into black wall/clear-bottom 1536-well plates using a Multidrop Combi (ThermoFisher Scientific, Waltham, MA) dispenser. After the assay plates were incubated at 37C and 5% CO2 for 4 h, 23 nL of compounds dissolved in DMSO, positive controls or DMSO only was transferred to the assay plate by a Pintool station (Kalypsys, San Diego, CA). The plates were incubated at 37C and 5% CO2 for 16 h. Then 1 uL of LiveBLAzerTM B/G FRET substrate was added using a Bioraptr Flying Reagent Dispenser (FRD) workstation (Beckman Coulter, Indianapolis, IN, USA). The plates were incubated at room temperature for 2 h, and fluorescence intensity was measured by an Envision plate reader (PerkinElmer, Shelton, CT).

Structure (SMILES) | outcome
O=S1OC[C@@H]2[C@H](CO1)[C@]1(Cl)C(Cl)=C(Cl)[C@@]2(Cl)C1(Cl)Cl (stereo not given in full) | inactive
c1ccc(C2CC2)c(OCC2=NCCN2)c1 | inactive
O=[N+]([O-])C(Br)(CO)CO | inactive
O=C1C(Cl)C(CCl)CN1c1cccc(C(F)(F)F)c1 (stereo not given) | inactive
OC(c1ccc(Cl)cc1)(c1ccc(Cl)cc1)c1cccnc1 | inactive
CC1CC(CC2CCC(N)C(C)C2)CCC1N (stereo not given) | inactive
IC(I)=C(I)I | inactive
C[C@@H]1CC[C@H]2[C@@H](C)C(=O)O[C@@H]3O[C@@]4(C)CC[C@@H]1[C@]32OO4 | inactive
COP(=O)(OC)O/C(=C/Cl)c1cc(Cl)c(Cl)cc1Cl | inactive
CCOP(=S)(OCC)Oc1nc(Cl)c(Cl)cc1Cl | inactive
Brc1ccccc1 | inactive
Cc1ccc2ccccc2c1 | inactive
BrCC(Br)C1CCC(Br)C(Br)C1 (stereo not given) | inactive
S=C=NCc1ccccc1 | inactive
CCOP(=S)(OCC)Oc1cc(Cl)c(Br)cc1Cl | inactive
CC(=O)NC1CCSC1=O (stereo not given) | inactive
CCCCN(N=O)C(=N)N[N+](=O)[O-] | inactive
CCCCCC[N+](=O)[O-] | inactive
O=C(CCl)c1ccc(Cl)cc1Cl | inactive
CC(C)=CCOc1c2occc2cc2ccc(=O)oc12 | inactive
CS/C(C)=N/OC(=O)N(C)SN(C)C(=O)O/N=C(\C)SC | inactive
CCCCCCCCCCOC(=O)c1ccccc1C(=O)OCCCCCCCCCC | inactive
Cc1cc(=O)[nH]o1 | inactive
O=C(C(Cl)(Cl)Cl)C(Cl)(Cl)Cl | inactive
O=NN1CCCCCC1 | inactive
C=CCOC(C)=O | inactive
COC(C)(C)CCC[C@H](C)C/C=C/C(C)=C/C(=O)OC(C)C | inactive
CCCCC(CC)COP(=O)(Oc1ccccc1)Oc1ccccc1 (stereo not given) | inactive
CCCCC(O)(Cn1cncn1)c1ccc(Cl)cc1Cl (stereo not given) | inactive
Cl/C=C\C[N+]12CN3CN(CN(C3)C1)C2 | inactive

— PubChem BioAssay (Tox21)
